# In PubChem BioAssay (Tox21):
# Values without a mark were called inactive. Results filed as inconclusive are left out. Where a call stands in place of a potency, no number is given. Calls of active or inactive are those of the source. Unless noted, the call rests on the fitted dose curve; in most records, active means well fitted curve in the direction sought with a large enough effect in the repeat runs; inconclusive means weak or mixed curves; inactive means no such curve, though single readings can be large; an effect the other way counts as inactive or inconclusive.
# Key:
# [1] = qHTS assay to identify small molecule agonists of the estrogen receptor alpha (ER-alpha) signaling pathway in the presence of an antagonist - cell viability counter screen (AID 1259386);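 further: series mostly up to about 92 µM; cells exposed to compounds for 22 h at 37 °C before the viability read; nearly all actives have a fitted effect of over 30% in size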
# Method in brief: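 Read-out: CellTiter-Fluor fluorescence after 1hr reagent incubation, measured in the same wells as the luciferase readout. VM7Luc4E2 cells were exposed to 15 compound concentrations with 10.0nM ICI-182,780 for 22hr at 37C.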
# [2] = target: Progesterone receptor (Homo sapiens) (UniProt P06401); assay: qHTS assay to identify small molecule agonists of the progesterone receptor (PR) signaling pathway (AID 1346784; calls by dose curve; further: nearly all actives have a fitted effect of over 30% in size)
# Method in brief: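 Fluorescence from LiveBLAzer B/G FRET substrate cleavage (2 hr, RT) reported PR activation in PR-UAS-bla HEK 293T cells treated 16 hr at 37C/5% CO2 with compounds; medium contained 2% charcoal-stripped FBS.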
# [3] = target: Progesterone receptor (Homo sapiens) (UniProt P06401); assay: qHTS assay to identify small molecule antagonists of the progesterone receptor (PR) signaling pathway (AID 1346795; active means well fitted inhibition curve with a large enough effect in the signal ratio in the repeat runs, not every such curve was filed as active; the % refers to the signal ratio; further: potency means the concentration at half of the fitted maximal effect)
# Method in brief: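 Fluorescence intensity measured 2 hr after adding beta-lactamase FRET substrate to PR-UAS-bla HEK293T cells that had been co-treated 16 hr with compound and 1 nM R5020 (final concentration) in 2% charcoal-stripped FBS.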
# [4] = qHTS assay to identify small molecule antagonists of the progesterone receptor (PR) signaling pathway - cell viability counter screen (AID 1346798); further: series mostly up to about 92 µM; nearly all actives have a fitted effect of over 50% in size
# Method in brief: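 CellTiter-Glo luminescence; PR-UAS-bla HEK293T, 3,000 cells/well; compound + R5020, 16 hr, 37C/5% CO2; 30 min RT before read.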
# [5] = qHTS assay to identify small molecule agonists of the progesterone receptor (PR) signaling pathway - cell viability counter screen (AID 1346799; calls by dose curve; further: nearly all actives have a fitted effect of over 45% in size)
# Method in brief: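 In parallel with the beta-lactamase readout, cytotoxicity toward PR-UAS-bla HEK293T cells was measured by CellTiter-Glo luminescence following 16 hr compound incubation in 2% charcoal-stripped FBS medium.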
# [6] = qHTS assay to identify small molecule antagonists of the TGF-beta/Smad signaling pathway - cell viability counter screen (AID 1346824); further: nearly all actives have a fitted effect of over 50% in size
# Method in brief: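 Cytotoxicity counter-screen run in the same wells as the beta-lactamase Smad reporter read: CellTiter-Glo luminescence after 30 min at room temperature. HEK 293T SBE-bla cells had 5 hr compound exposure at 37 C with TGF-beta1 (0.25 ng/mL stock).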
# [7] = qHTS assay to identify small molecule agonists of the TGF-beta/Smad signaling pathway (AID 1346859; active means well fitted activation curve with a large enough effect in the signal ratio in the repeat runs, not every such curve was filed as active; the % refers to the signal ratio; further: series mostly up to about 77 µM)
# Method in brief: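 After overnight seeding, SBE-bla HEK 293T cells are dosed with compounds in DMSO and kept 5 hr at 37 C, 5% CO2. LiveBLAzer-type FRET substrate is then applied for 2 hr at room temperature.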
# [8] = target: Thyrotropin-releasing hormone receptor (Homo sapiens) (UniProt P34981); assay: qHTS assay to identify small molecule antagonists of the thyrotropin-releasing hormone receptor (TRHR) signaling pathway (AID 1346877; active means well fitted inhibition curve with a large enough effect in the repeat runs, not every such curve was filed as active; further: series mostly up to about 51 µM)
# Method in brief: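 HEK293/TRHR cells, 18 h, 37 °C; Ca2+ dye 2 h; cpd 5 min RT; TRH 1 nM final; fluorescence read 3 min, 1 s intervals; 15 concs, triplicate.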
# [9] = target: Thyrotropin-releasing hormone receptor (Homo sapiens) (UniProt P34981); assay: qHTS assay to identify small molecule agonists of the thyrotropin-releasing hormone receptor (TRHR) signaling pathway (AID 1346891; calls by dose curve;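 further: HEK293 cells expressing TRHR with calcium dye readout; series mostly up to about 58 µM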)
# Method in brief: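 Compounds were tested as agonists at 15 concentrations, in triplicate, on TRHR-Hek293 cells; calcium-sensitive dye fluorescence was recorded for 3 min following addition.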
# [10] = Caspase-3/7 induction in HepG2 cells by small molecules, qHTS assay (AID 1346978); further: nearly all actives have a fitted effect of over 15% in size
# Method in brief: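 Caspase-3/7 induction was measured by Caspase-Glo 3/7 luminescence (30 min, room temperature) after a 17 hr compound exposure of wild-type HepG2 cells seeded at 2,000 per well and pre-incubated 5 hr.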
# [11] = Caspase-3/7 induction in CHO-K1 cells by small molecules, qHTS cell viability counter screen (AID 1346979); further: nearly all actives have a fitted effect of over 35% in size
# Method in brief: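 Viability readout by fluorescence (CellTiter-Fluor) on wild-type CHO-K1 cells exposed for 16hr at 37C and 5% CO2 to compounds delivered in DMSO; reagent incubated 1hr before reading.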
# [12] = Caspase-3/7 induction in CHO-K1 cells by small molecules, qHTS assay (AID 1346980); further: nearly all actives have a fitted effect of over 15% in size
# Method in brief: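 Luminescent Caspase-Glo 3/7 read (30min, room temperature) quantified apoptosis induction. Cells were wild-type CHO-K1, treated with compound for 17hr at 37 C and 5% CO2.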
# [13] = Caspase-3/7 induction in HepG2 cells by small molecules, qHTS cell viability counter screen (AID 1346981); further: series mostly up to about 92 µM; nearly all actives have a fitted effect of over 30% in size
# Method in brief: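 Fluorescence read-out of live-cell protease activity (CellTiter-Fluor) after 1 hr with reagent. This was measured in the same wells as the caspase-3/7 luminescence, on HepG2 cells exposed to DMSO-dissolved compounds for 16 hr at 37 C.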
# [14] = target: Nuclear receptor subfamily 1 group I member 2 (Homo sapiens) (UniProt O75469); assay: Human pregnane X receptor (PXR) small molecule agonists, qHTS assay (AID 1346982); further: nearly all actives have a fitted effect of over 35% in size; further: potency means the concentration at half of the fitted maximal effect
# Method in brief: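 HepG2 PXR-Luc reporter line, 5% charcoal-stripped FBS; 5 hr pre-incubation, compound (DMSO) 24 hr at 37 C/5% CO2; ONE-Glo 30 min RT; luminescence read-out.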
# [15] = target: Cytochrome P450 2D6 (Homo sapiens) (UniProt P10635); assay: Cytochrome P450 Family 2 Subfamily D Member 6 (CYP2D6) small molecule antagonists: luciferase reporter qHTS assay (AID 1671196); further: nearly all actives have a fitted effect of over 50% in size; further: potency means the concentration at half of the fitted maximal effect; on activity change, negative = inhibition: series mostly up to about 120 µM
# Method in brief: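 Luminogenic proluciferin substrate, CYP2D6 enzyme; 10 min RT preincubation with compound, NADPH regeneration system added, 1 h RT. Stop/detection reagent, 20 min RT, luminescence read (RLU). Signal proportional to CYP activity.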
# [16] = qHTS assay to identify small molecule agonists of the TGF-beta/Smad signaling pathway - cell viability counter screen (AID 1346829); further: top concentration of the series differs between compounds; nearly all actives have a fitted effect of over 45% in size
# Method in brief: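 Compound-treated SBE-bla HEK 293T cells (5 hr, 37 C) were assessed for viability with CellTiter-Glo in parallel with the reporter read.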
# [17] = target: Nuclear receptor subfamily 1 group I member 2 (Rattus norvegicus) (UniProt Q9R1A7); assay: Rat pregnane X receptor (rPXR) activation by small molecules, qHTS assay (AID 1346983); conditions: rPXR luciferase reporter cells, One-Glo luminescence, 24 h; max activation: hits give high values; further: nearly all actives have a fitted effect of over 20% in size
# Method in brief: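 Luminescent readout (One-Glo luciferase, 30 min room temperature) followed 24 hr compound treatment at 37 C of rPXR cells plated 2,000 per well and preincubated 5hr; qHTS format with compounds delivered in DMSO.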
# [18] = target: Nuclear receptor subfamily 1 group I member 2 (Homo sapiens) (UniProt O75469); assay: CYP3A4 induction through human pregnane X receptor (PXR) by small molecules, qHTS assay (AID 1346984); further: nearly all actives have a fitted effect of over 40% in size; further: potency means the concentration at half of the fitted maximal effect
# Method in brief: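 HepG2-derived DPX-2 line carrying PXR plus a CYP3A4-promoter luciferase reporter; cells plated 5 hr, compound-exposed 24 hr at 37C. CYP3A4 activity probed with 3uM (final) Luciferin-IPA for 3hr, then luciferase read after One-Glo.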
# [19] = target: Nuclear receptor subfamily 1 group I member 2 (Homo sapiens) (UniProt O75469); assay: Human pregnane X receptor (PXR) activation by small molecules, qHTS assay (AID 1346985); further: nearly all actives have a fitted effect of over 40% in size; further: potency means the concentration at half of the fitted maximal effect
# Method in brief: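 DPX-2 cells (HepG2 co-transfected with a PXR response element and a CYP3A4-promoter luciferase construct) were seeded at 2,000 per well, rested 5 hr at 37C, then exposed to DMSO-dissolved compounds for 24 hr. Activation was read as luciferase luminescence.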
# [20] = Human pregnane X receptor (PXR) small molecule agonists, qHTS cell viability counter screen (AID 1346977); further: nearly all actives have a fitted effect of over 50% in size
# Method in brief: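 Viability counter screen: CellTiter-Fluor signal in PXR-Luc HepG2 cells, 24hr compound exposure, 37C, 5% CO2.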
# Nuclear receptor subfamily 1 group I member 2 (Rattus norvegicus), sequence (Q9R1A7 whole entry, looked up): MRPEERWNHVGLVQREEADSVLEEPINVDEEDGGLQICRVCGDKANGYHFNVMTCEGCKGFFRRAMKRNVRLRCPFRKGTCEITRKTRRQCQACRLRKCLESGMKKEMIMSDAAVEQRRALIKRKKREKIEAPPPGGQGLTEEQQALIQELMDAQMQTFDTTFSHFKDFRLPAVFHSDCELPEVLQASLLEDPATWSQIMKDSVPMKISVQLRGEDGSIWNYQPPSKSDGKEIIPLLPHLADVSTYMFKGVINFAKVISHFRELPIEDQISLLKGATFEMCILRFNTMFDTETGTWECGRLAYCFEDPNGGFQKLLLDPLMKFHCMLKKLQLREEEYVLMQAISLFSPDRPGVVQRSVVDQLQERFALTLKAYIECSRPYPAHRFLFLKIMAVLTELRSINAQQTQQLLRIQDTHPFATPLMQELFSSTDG
# Cytochrome P450 2D6 (Homo sapiens), sequence (P10635 whole entry, looked up): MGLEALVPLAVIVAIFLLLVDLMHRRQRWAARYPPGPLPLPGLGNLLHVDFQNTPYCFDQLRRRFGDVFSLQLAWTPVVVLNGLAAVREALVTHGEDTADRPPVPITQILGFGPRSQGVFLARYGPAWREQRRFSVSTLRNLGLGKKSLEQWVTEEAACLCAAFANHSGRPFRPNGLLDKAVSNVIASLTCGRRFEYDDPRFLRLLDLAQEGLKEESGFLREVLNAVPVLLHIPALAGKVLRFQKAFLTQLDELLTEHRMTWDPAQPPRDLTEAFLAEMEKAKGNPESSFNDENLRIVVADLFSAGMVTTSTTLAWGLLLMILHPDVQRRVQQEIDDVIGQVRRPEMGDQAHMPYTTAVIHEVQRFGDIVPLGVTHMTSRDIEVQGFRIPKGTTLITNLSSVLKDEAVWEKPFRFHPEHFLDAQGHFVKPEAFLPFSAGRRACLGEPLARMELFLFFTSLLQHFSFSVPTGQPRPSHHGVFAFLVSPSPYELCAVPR
# Thyrotropin-releasing hormone receptor (Homo sapiens), sequence (P34981 whole entry, looked up): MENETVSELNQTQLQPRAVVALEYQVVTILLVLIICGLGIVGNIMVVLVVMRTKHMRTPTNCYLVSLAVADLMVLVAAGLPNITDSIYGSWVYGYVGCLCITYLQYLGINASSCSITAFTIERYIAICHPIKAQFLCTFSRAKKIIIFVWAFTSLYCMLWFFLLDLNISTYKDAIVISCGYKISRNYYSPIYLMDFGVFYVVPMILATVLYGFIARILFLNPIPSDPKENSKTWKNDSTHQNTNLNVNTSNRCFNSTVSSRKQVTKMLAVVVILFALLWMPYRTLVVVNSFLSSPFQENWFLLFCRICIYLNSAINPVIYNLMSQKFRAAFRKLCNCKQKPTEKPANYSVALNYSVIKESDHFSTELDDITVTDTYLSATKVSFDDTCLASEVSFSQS
# Progesterone receptor (Homo sapiens), sequence (P06401 whole entry, looked up): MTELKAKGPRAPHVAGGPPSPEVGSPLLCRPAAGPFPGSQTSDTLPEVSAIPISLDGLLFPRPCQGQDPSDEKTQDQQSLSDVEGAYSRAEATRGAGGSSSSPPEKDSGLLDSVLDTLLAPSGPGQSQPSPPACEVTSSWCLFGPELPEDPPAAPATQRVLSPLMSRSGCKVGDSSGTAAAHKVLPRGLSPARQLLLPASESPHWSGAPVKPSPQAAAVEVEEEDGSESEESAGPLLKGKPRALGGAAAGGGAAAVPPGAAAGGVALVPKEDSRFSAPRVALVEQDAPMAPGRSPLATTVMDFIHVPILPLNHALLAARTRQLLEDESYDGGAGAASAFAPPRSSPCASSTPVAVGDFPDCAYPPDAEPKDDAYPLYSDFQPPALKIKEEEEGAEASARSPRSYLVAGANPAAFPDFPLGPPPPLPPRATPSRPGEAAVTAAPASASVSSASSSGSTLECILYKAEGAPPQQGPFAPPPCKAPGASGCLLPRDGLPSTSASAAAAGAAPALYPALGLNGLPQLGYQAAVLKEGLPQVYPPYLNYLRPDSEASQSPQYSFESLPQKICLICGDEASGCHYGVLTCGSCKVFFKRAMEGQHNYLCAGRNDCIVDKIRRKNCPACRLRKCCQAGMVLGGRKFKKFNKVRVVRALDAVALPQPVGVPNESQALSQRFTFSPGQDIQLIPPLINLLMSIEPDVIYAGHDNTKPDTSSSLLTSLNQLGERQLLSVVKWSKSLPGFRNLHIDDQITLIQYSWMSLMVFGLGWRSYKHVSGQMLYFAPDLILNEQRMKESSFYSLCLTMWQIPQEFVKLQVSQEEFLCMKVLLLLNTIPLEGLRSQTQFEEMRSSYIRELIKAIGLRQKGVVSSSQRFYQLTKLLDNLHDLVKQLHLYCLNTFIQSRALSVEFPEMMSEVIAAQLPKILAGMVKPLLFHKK
# Nuclear receptor subfamily 1 group I member 2 (Homo sapiens), sequence (O75469 whole entry, looked up): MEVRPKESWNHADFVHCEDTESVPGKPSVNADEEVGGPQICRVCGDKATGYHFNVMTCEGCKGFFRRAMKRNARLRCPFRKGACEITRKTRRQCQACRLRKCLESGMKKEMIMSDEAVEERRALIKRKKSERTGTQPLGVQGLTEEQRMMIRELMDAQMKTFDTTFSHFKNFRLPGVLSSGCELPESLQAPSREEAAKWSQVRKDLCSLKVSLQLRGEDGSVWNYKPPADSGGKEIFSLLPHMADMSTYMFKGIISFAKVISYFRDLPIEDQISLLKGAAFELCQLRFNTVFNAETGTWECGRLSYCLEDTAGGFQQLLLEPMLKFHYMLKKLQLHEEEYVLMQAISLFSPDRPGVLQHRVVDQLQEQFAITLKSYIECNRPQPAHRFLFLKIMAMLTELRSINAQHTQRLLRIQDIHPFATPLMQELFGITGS
smiles,measurement,setting,value
CC(=O)OC1C2(C)CCC(C2)C1(C)C (stereo not drawn),Potency,[1],inactive
same,Potency,[2],inactive
same,Potency,[3],inactive
same,Potency,[4],inactive
same,Potency,[5],inactive
same,outcome,[6],inactive
same,outcome,[7],inactive
same,outcome,[8],inactive
same,Potency,[9],inactive
same,Potency,[10],inactive
same,Potency,[11],inactive
same,outcome,[12],inactive
same,Potency,[13],inactive
same,Potency,[14],inactive
same,Potency,[15],inactive
CCN(CC)CCOc1ccc(Cc2ccccc2)cc1,Potency,[1],inactive
same,Potency,[2],inactive
same,Potency,[3],inactive
same,Potency,[4],inactive
same,Potency,[5],inactive
same,outcome,[6],inactive
same,outcome,[16],inactive
same,outcome,[7],inactive
same,Potency,[10],inactive
same,Potency,[11],inactive
same,outcome,[12],inactive
same,Potency,[13],inactive
same,Potency,[14],23.7 µM (active)
same,max activation,[17],-17.9%
same,Potency,[18],11.2 µM (active)
same,Potency,[19],4.47 µM (active)
same,Potency,[15],9.77 µM (active)
C[C@@H]1CN(c2c(F)c(N)c3c(=O)c(C(=O)O)cn(C4CC4)c3c2F)C[C@H](C)N1,"activity change, negative = cytotoxicity",[1],1.7% [at 19 µM]
same,activation,[2],3.14% [at 19 µM]
same,"activity change, negative = inhibition",[3],8.12% [at 18.9 µM]
same,Potency,[4],inactive
same,"activity change, negative = cytotoxicity",[5],4.97% [at 19 µM]
same,"viability change, negative = cytotoxic",[6],4.43% [at 15.8 µM]
same,activation,[7],1.17% [at 15.8 µM]
same,"activity, negative = inhibition",[8],0.314% [at 10.5 µM]
same,activation,[9],-0.407% [at 11.8 µM]
same,"activity change, negative = cytotoxicity",[20],5.72% [at 19 µM]
same,caspase activation,[10],0.598% [at 19 µM]
same,"activity change, negative = cytotoxicity",[11],5.21% [at 19 µM]
same,caspase-3/7 activation,[12],-1.56% [at 19 µM]
same,"activity change, negative = cytotoxicity",[13],-0.6% [at 19 µM]
same,activation,[14],-7.57% [at 19 µM]
same,max activation,[17],-3.87%
same,Potency,[18],inactive
same,Potency,[19],inactive
same,"activity change, negative = inhibition",[15],-4.41% [at 23.6 µM]
CN1CCN(C2=Nc3ccccc3Oc3ccc(Cl)cc32)CC1,Potency,[1],inactive
same,Potency,[2],inactive
same,Potency,[3],26.6 µM (active)
same,Potency,[4],inactive
same,Potency,[5],inactive
same,outcome,[6],inactive
same,outcome,[16],inactive
same,Potency,[10],inactive
same,outcome,[12],inactive
same,Potency,[14],23.7 µM (active)
same,max activation,[17],-1.38%
same,Potency,[18],1.26 µM (active)
same,Potency,[19],inactive
same,Potency,[15],4.9 µM (active)
OCC(CBr)(CBr)CBr,Potency,[1],inactive
same,Potency,[2],inactive
same,Potency,[3],34.2 µM (active)
same,Potency,[4],inactive
same,outcome,[6],inactive
same,outcome,[16],inactive
same,outcome,[7],inactive
same,outcome,[8],inactive
same,Potency,[9],inactive
same,Potency,[20],inactive
same,Potency,[11],inactive
same,outcome,[12],inactive
same,Potency,[13],inactive
same,Potency,[15],inactive
CCCCCCCOC(=O)CCC,Potency,[1],inactive
same,Potency,[2],inactive
same,Potency,[3],inactive
same,Potency,[4],inactive
same,Potency,[5],inactive
same,outcome,[16],inactive
same,outcome,[7],inactive
same,Potency,[20],inactive
same,Potency,[10],inactive
same,Potency,[11],inactive
same,outcome,[12],inactive
same,Potency,[13],inactive
same,Potency,[14],inactive
same,Potency,[15],20 µM (active)
CCCOCCC,Potency,[1],inactive
same,Potency,[2],inactive
same,Potency,[3],inactive
same,Potency,[4],inactive
same,outcome,[6],inactive
same,outcome,[16],inactive
same,outcome,[7],inactive
same,outcome,[8],inactive
same,Potency,[9],inactive
same,Potency,[20],inactive
same,Potency,[10],inactive
same,Potency,[11],inactive
same,outcome,[12],inactive
same,Potency,[13],inactive
same,Potency,[14],inactive
same,Potency,[15],inactive
Cc1ccc(C(C)C)cc1O,Potency,[1],inactive
same,Potency,[2],inactive
same,Potency,[3],inactive
same,Potency,[4],inactive
same,Potency,[5],inactive
same,outcome,[6],inactive
same,outcome,[16],inactive
same,outcome,[7],inactive
same,Potency,[10],inactive
same,Potency,[11],inactive
same,outcome,[12],inactive
same,Potency,[13],inactive
same,Potency,[14],inactive
same,Potency,[15],inactive
